Compound activity: PubChem BioAssay, National Center for Advancing Translational Sciences (NCATS)
CHX counter: Cycloheximide Counterscreen for Small Molecule Inhibitors of Shiga Toxin; max response, %; 300,000 compounds, 12% hits; AID 2314, 2010; cell reporter, cycloheximide protein synthesis inhibition counterscreen; in the data active = max response mostly above about 13%, no sharp cut-off; inactive = mostly below about 14%; also: read at 38.3 µM for the half of the compounds with a filed dose; 0% is about no effect
FBPA Giardia inh: qHTS Assay for Inhibitors of Fructose-1,6-bisphosphate Aldolase from Giardia Lamblia; purified Giardia FBPA; Potency, µM (highest dose often 59.6 µM), for the others: at the top dose activity, negative = inhibition, most hits filed as inhibitors; 290,000 compounds, 0.71% hits; A8B2U2; also: potency is read from the fitted curve at half-maximal effect; % is scaled to controls: 0 for no effect and ±100 for the full control effect; nearly all actives have a fitted effect of over 55% in size
Target sequence (A8B2U2 whole entry, looked up): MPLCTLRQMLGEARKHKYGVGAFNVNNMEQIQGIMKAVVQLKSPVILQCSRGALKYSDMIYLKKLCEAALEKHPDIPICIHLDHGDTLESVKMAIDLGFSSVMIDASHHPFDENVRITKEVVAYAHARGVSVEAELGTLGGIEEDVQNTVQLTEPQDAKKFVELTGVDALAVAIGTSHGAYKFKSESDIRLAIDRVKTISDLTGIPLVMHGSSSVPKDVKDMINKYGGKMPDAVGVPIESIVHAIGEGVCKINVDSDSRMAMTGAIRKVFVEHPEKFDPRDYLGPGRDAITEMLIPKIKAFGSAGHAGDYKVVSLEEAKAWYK
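Giardia FBPA (40 nM reagent) was preincubated 10 min at RT with compound (up to 57.5 uM final), then substrate plus GAPDH/TPI/NAD/arsenate coupling system with diaphorase/resazurin was added; resorufin fluorescence (525/598 nm) was read after 20 min.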
LmPK inhibitor: qHTS Assay for Inhibitors of Leishmania Mexicana Pyruvate Kinase (LmPK); Q27686; purified LmPK, Kinase-Glo ATP luminescence, 1 h; Potency, µM (doses to about 57.5 µM), for inactives: at the top dose activity change, negative = inhibition, usual class: inhibitors; 290,000 compounds, 0.37% hits; AID 1721, 2009; also: potency is read from the fitted curve at half-maximal effect; % is scaled to controls: 0 for no effect and ±100 for the full control effect
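Kinase-Glo luminescence read after 1 h RT reaction of 0.1 nM LmPK with 0.5 mM PEP and 0.1 mM ADP. Activity scaled between uninhibited and enzyme-free controls.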
RE007 growth inh: qHTS Assay for Inhibitors of the HIV-1 protein Vpr. S. pombe RE007 Vpr strain, BacTiter-Glo ATP luminescence, 24 h. Potency, µM (highest dose often 92.2 µM), for the others: at the highest dose activity change, negative = less growth, actives largely listed as inhibitors. 360,000 compounds, 0.21% hits; active = well fitted falling curve with a large enough effect; inconclusive = small, poorly fitted or top-dose-only effect; inactive = no such curve, though single readings can be large or run the other way; also: potency is read from the fitted curve at half-maximal effect; % is scaled to controls: 0 for no effect and ±100 for the full control effect; nearly all actives have a fitted effect of over 50% in size
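Fission yeast RE007 carrying one integrated HIV-1 vpr copy, seeded at OD 0.01 in PMG+AL medium with 23 nL pinned compound. Grown 24 h at 30 degrees; viability read by BacTiter-Glo luminescence after 5 min.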
Shiga toxin inh: A qHTS for Small Molecule Inhibitors of Shiga Toxin. Vero cells, Shiga toxin protein synthesis inhibition reporter. inhibition, % at 38.7 µM. 290,000 compounds, 9.2% hits. AID 2315, 2010; in the data active = inhibition mostly above about 28%, no sharp cut-off; inactive = mostly below about 43%; also: 0% is about no effect
Tb PYK inh: qHTS of Trypanosoma Brucei Inhibitors | AID 624173, 2012 | TbPYK enzyme, Kinase-Glo Plus ATP luminescence, 45 min | 410,000 compounds, 0.12% hits | pyruvate kinase (Trypanosoma brucei), Q57TT1 | Potency, µM (highest dose often 76.8 µM), inactives show top-dose activity, negative = inhibition, most hits filed as inhibitors; also: potency is read from the fitted curve at half-maximal effect; % is scaled to controls: 0 for no effect and ±100 for the full control effect; nearly all actives have a fitted effect of over 50% in size
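TbPYK + substrate in 50 mM TEA pH 7.2, 100 mM KCl, 10 mM MgCl2, 0.05% BSA, 0.01% Tween-20; cpd pinned; ADP 130 uM final; 45 min RT; Kinase-Glo Plus 10 min; luminescence endpoint.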
* marks the source's active call; other numbers are inactive results; u = inconclusive; x = no result given; + = active, no number; [ ] = dose if it differs, or a comment. Many of the other results were omitted from the sample, so hits are more common in it than they were. Unless noted, calls follow the shape of the dose curve; as a rule, active = well fitted curve in the direction sought with a large enough effect; inconclusive = small, poorly fitted or top-dose-only effect, or another doubt; inactive = no such curve, though single readings can be large; an effect the other way counts as inactive or inconclusive.

SMILES	CHX counter	FBPA Giardia inh	LmPK inhibitor	RE007 growth inh	Shiga toxin inh	Tb PYK inh
O=C(Nc1cnccn1)Nc1ccccc1Cl	11.6	3.2%	-5.6%	-11.5%	62.0	-1.2%
CCc1ccc(CNC(=O)CCn2c(=O)c3cccn3c3ccc(F)cc32)cc1	x	x	x	x	x	1.3%
CC(NC(=O)c1ccc(N(C)C)cc1)C1CC2CCC1C2 (stereo not given)	13.8*	-3.3%	8.9%	-8.7%	106.4	2.0%
O=C(NCCC1=CCCCC1)c1ccc(Cl)c(S(=O)(=O)N2CCCCC2)c1	30.4	-0.5%	-6.8%	2.0%	49.7	4.6%
Cc1ccc(O)c(N=Nc2nccs2)c1	x	x	x	17.8µM*	x	-20.5%
CC(=O)OCCCN1c2ccccc2Nc2nnc(-c3ccccc3)cc21	36.4*	-6.3%	-1.8%	-15.9%	68.0*	0.0%
COc1cc(OC)cc(C(=O)Nn2cc(C(=O)Nc3c(F)cccc3F)c3ccccc3c2=O)c1	-5.8	2.8%	-7.8%	-11.8%	-15.3	10.1%
CCOc1ccccc1NC(=O)/C=C/C(N)=O	11.7	-6.9%	-7.6%	-7.0%	12.3	-15.9%
O=C(Nc1ccccc1-c1ccccc1)c1cnccn1	14.4*	7.6%	5.0%	-9.6%	53.6	-2.1%
c1ccc(-n2ncc3c(NCCN4CCOCC4)ncnc32)cc1	22.0*	-4.2%	-0.3%	10.1%	71.9*	-8.4%
ClCc1csc(N/N=C/c2cccs2)n1	17.5*	-28.8%	-14.6%	x	39.0*	x
C#CC(CC)(CC)NC(=S)Nc1ccc(S(N)(=O)=O)cc1	12.4*	0.0%	0.6%	-2.8%	44.2*	0.9%
O=C(NCc1cccnc1)Nc1ccc(Cl)cc1	17.9*	x	-3.3%	6.2%	22.1	-1.6%
Cc1ccc(O)c(C2=Nc3ccccc3N=C(c3cccc([N+](=O)[O-])c3)C2)c1	38.0*	-5.5%	-2.8%	2.9%	67.1*	2.7%
O=[N+]([O-])c1ccc(Cl)c(S(=O)(=O)Nc2cccc(-c3ccc(N4CCCC4)nn3)c2)c1	x	x	x	-14.3%	x	-2.6%
COc1ccc(NC(=O)CSCC(=O)N(C)Cc2ccc3c(c2)OCCO3)cc1	x	x	x	-0.5%	x	2.5%
Cc1ccc(-n2nnc(-c3cc4ccccc4n3C)n2)cc1	27.1*	-4.8%	4.1%	-7.5%	33.0*	-4.0%
CCOc1ccc2nc(NC(=O)NC3CCCCC3)sc2c1	0.6	-5.0%	-2.4%	2.2%	-9.8	-1.3%
O=C(CNC(=O)c1sc2ccccc2c1Cl)NCc1cccnc1	6.4	x	-4.5%	-21.3%	16.7	-9.9%
O=C(NNC1CC(=O)N(c2ccc(Br)cc2)C1=O)c1ccco1 (stereo not given)	1.7	2.9%	4.7%	4.7%	23.3	-6.2%
CN1CCN(C(=O)c2ccc3c(c2)N(Cc2ccc(F)cc2)C(=O)c2ccccc2S3=O)CC1 (stereo not given)	0.6	3.2%	-1.6%	-2.7%	-7.6	5.8%
Cc1cccc(-n2c(CNC(=O)c3cccc([N+](=O)[O-])c3C)n[nH]c2=S)c1	-7.9	-16.4%	-0.7%[11.5 µM]	-7.9%	-13.9	8.91µM*
Nc1n[nH]c(N)c1N=Nc1ccc(F)cc1	33.3*	-1.4%	-0.1%	-6.7%	23.4	-1.0%
Nc1[nH]c(=O)[nH]c(=O)c1N=Nc1ccccc1Cl	16.8	-3.1%	2.3%	-1.1%	13.6	0.3%
CN(C)CCCNc1nc(-c2ccc(Cl)cc2)nc2ccccc12	0.9	7.0%	0.3%	6.2%	-2.3	1.1%
SMILES	CHX counter	FBPA Giardia inh	LmPK inhibitor	RE007 growth inh	Shiga toxin inh	Tb PYK inh
CC(C)CCN=CC1=C(O)CC(c2ccccc2)CC1=O (stereo not given)	28.9*	2.5%	-13.2%	-13.6%	52.6	0.4%
O=C(NCCc1ccccc1Cl)C1CC(=O)N(C2CCCCC2)C1 (stereo not given)	-4.1	9.0%	11.9%	-3.5%	-7.2	3.1%
Cc1ccc(NC(=O)c2sc3nc(-c4ccncc4)ccc3c2N)cc1	x	x	x	x	x	0.6%
O=c1c2ccccc2cnn1Cc1n[nH]c(=S)n1-c1cc(Cl)cc(Cl)c1	0.4	15.6%	-25.2%	1.6%	18.7	6.31µM*
Cc1nc(Nc2nc3ccccc3o2)nc2c1CCC2	30.3*	-8.7%	15.8µM*	-4.3%	49.5	0.0%
Nn1c(-c2ccccc2Cl)nnc1-c1ccccc1Cl	31.8*	-17.7%	-5.2%	-11.6%	+	1.0%
COc1cc(/C=N/n2cnnc2)ccc1OCCOc1ccccc1	-4.0	3.3%	0.1%	17.5%	-3.5	-6.4%
O=C(NCCN1C(=O)C2C3C=CC(C3)C2C1=O)Nc1ccc(Br)cc1 (stereo not given)	83.4*	2.0%	2.4%	-3.6%	65.2*	-3.6%
CC1=C(C)CC(C(=O)NNC(=O)c2ccccc2)C(C(=O)O)C1 (stereo not given)	24.1*	0.4%	-8.3%	0.5%	79.1*	-0.9%
Clc1ccc(OCCCc2nc(-c3ccncc3)no2)c(Cl)c1	16.0	2.0%	-0.1%	0.1%	15.6	7.0%
Cc1onc(-c2ccccc2Cl)c1C(=O)Nc1nnc(C(C)C)s1	-3.8	-0.4%	-0.2%	1.3%	-8.3	-5.1%
COc1ccc(C(=O)Nc2ccc(S(=O)(=O)N3CCOCC3)cc2)cc1OC	1.0	3.5%	-2.8%	18.2%	-9.1	1.2%
OC(Cn1cnnc1)c1ccccc1 (stereo not given)	1.1	u	-3.6%	-8.9%	-5.0	6.9%
CN(c1cccc(NC(=O)COc2ccc(Cl)cc2Cl)c1)S(C)(=O)=O	19.4*	-3.8%	2.1%	-13.0%	54.4*	-3.8%
CC1=CN2C(=N)/C(=C/c3ccc(C)o3)C(=O)N=C2S1	24.1*	6.4%	-15.4%	-19.5%	53.3*	-7.8%
CCOc1cc(Cl)c(S(=O)(=O)n2ccnc2)cc1Cl	x	x	x	x	x	3.3%
Cc1ccccc1N=Nc1c(N)n[nH]c1N	9.2	10.8%	0.8%	4.1%	8.9	-2.9%
CCc1sc(C(=O)Nc2cccc(-n3cnnn3)c2)cc1C	x	x	x	-9.1%	x	0.4%
